In all, about 39,000 compounds went through this assay and about 3,300 (8.5%) were called active. This is one part of a sample in which actives are shown more often than they occur.

This test deals with HepG2. Briefly: cytotoxicity call (relative viability < 0.9). Conditions: 10 µM.
Consider `C[C@H](CO)N1C[C@H](C)[C@@H](CN(C)C(=O)Nc2cccc3ccccc23)Oc2ccc(NC(=O)Nc3ccccc3)cc2C1=O`, for which the cytotoxicity call is “inactive”.
As for `Cc1ccc(S[C@H](C)C(=O)c2ccc(C)c(Cl)c2)cc1`, the cytotoxicity call is “inactive”.
Take `C[C@@H]1CN([C@H](C)CO)C(=O)Cc2cc(NC(=O)C3CCCCC3)ccc2O[C@H]1CN(C)C(=O)Nc1cccc2ccccc12`: the cytotoxicity call is “inactive”.
For `C[C@H]1CN([C@@H](C)CO)C(=O)CCCn2cc(nn2)CO[C@H]1CN(C)Cc1ccc(C(=O)Nc2ccccc2N)cc1` the value was “inactive”; for `COc1ccc2c3c(n(c2c1)C)[C@@H](CO)N(Cc1cc(cc(c1)OC)OC)C[C@]13CN(C1)S(=O)(=O)c1cn(cn1)C`, “inactive”; for `C[C@@H]1CN([C@H](C)CO)C(=O)Cc2cc(NS(=O)(=O)c3ccc(F)cc3)ccc2O[C@H]1CN(C)Cc1ccc(Cl)c(Cl)c1`, “active”.
For `CC(C)C[C@H](NC(=O)[C@H](CCc1ccccc1)NC(=O)CN1CCOCC1)C(=O)N[C@@H](Cc1ccccc1)C(=O)N[C@@H](CC(C)C)C(=O)[C@@]1(C)CO1` the value was “active”; for `CCS(=O)(=O)N1C[C@]2(CN(C2)S(=O)(=O)c2cn(cn2)C)c2c(n(c3cc(ccc23)OC)C)[C@H]1CO`, “inactive”.
`CC(C)NC(=O)Nc1ccc2c(c1)CC(=O)N([C@@H](C)CO)C[C@@H](C)[C@H](CN(C)S(=O)(=O)c1ccc(Cl)cc1)O2`: the cytotoxicity call was “inactive”.
Regarding `NCC(=O)Nc1ccc(Br)cc1`, the cytotoxicity call is “inactive”.
As for `C[C@@H]1CN([C@H](C)CO)C(=O)c2cc(NC(=O)Cn3cnnn3)ccc2O[C@H]1CN(C)Cc1ccc(Cl)c(Cl)c1`, the entry is “inactive”; as for `C[C@@H]1CN([C@H](C)CO)C(=O)c2cc(NC(=O)CCCN(C)C)ccc2O[C@@H]1CN(C)S(=O)(=O)c1cccs1`, “inactive”; as for `COc1ccc(NC(=O)N(C)C[C@H]2OCCCC[C@@H](C)Oc3ccc(NS(=O)(=O)c4cccs4)cc3C(=O)N([C@H](C)CO)C[C@@H]2C)cc1`, “inactive”.
As for `O=C(C[C@@H]1C[C@@H]2c3cc(NC(=O)NC4CCCC4)ccc3O[C@@H]2[C@H](CO)O1)NCc1ccc(Oc2ccccc2)cc1`, the entry is “inactive”.
For `COc1ccc(NC(=O)N(C)C[C@@H]2Oc3ncc(C#C[C@H](C)O)cc3C(=O)N([C@@H](C)CO)C[C@H]2C)cc1` the value was “inactive”.
For `C/C=C/c1ccc2c(c1)O[C@@H](CN(C)Cc1ccc(C(=O)O)cc1)[C@H](C)CN([C@H](C)CO)S2(=O)=O`, the cytotoxicity call is “inactive”.
As for `CCCNC(=O)c1cc2c(c(-c3cccc(-c4cccc(F)c4)c3)n1)[C@@H](CCO)N([S@](=O)C(C)(C)C)C2`, the entry is “inactive”.
As for `C[C@@H]1CN([C@H](C)CO)C(=O)CCCn2nncc2CO[C@H]1CN(C)C(=O)Nc1ccccc1C(F)(F)F`, the entry is “active”; as for `NS(=O)(=O)c1ccc(Cl)cc1[N+](=O)[O-]`, “inactive”.
As for `C[C@H]1CCCCO[C@@H](CN(C)S(=O)(=O)c2ccccc2)[C@@H](C)CN([C@@H](C)CO)C(=O)c2cc(NC(=O)Nc3ccc(C(F)(F)F)cc3)ccc2O1`, the entry is “active”.
`CN(C)CC(=O)N1CC2(C1)[C@@H](c1ccccc1)[C@H](CO)N2S(C)(=O)=O`: the cytotoxicity call is “inactive”.
For `C[C@@H]1CN([C@H](C)CO)C(=O)c2cccc(NC(=O)Nc3ccc4c(c3)OCO4)c2O[C@@H]1CN(C)Cc1ccc(-c2ccccc2)cc1`, the cytotoxicity call is “inactive”.
For `C[C@H](O)C#Cc1ccc2c(c1)O[C@H](CN(C)C(=O)c1ccccc1)[C@H](C)CN([C@@H](C)CO)S2(=O)=O` the value was “inactive”; for `COC(=O)C1=C(C)NC(C)=C(C(=O)OCCCN2CCC(c3ccccc3)(c3ccccc3)CC2)[C@H]1c1cccc([N+](=O)[O-])c1`, “active”.
For `COc1ccccc1S(=O)(=O)N(C)C[C@H]1Oc2cc(C#CCC(C)C)ccc2S(=O)(=O)N([C@@H](C)CO)C[C@H]1C` the value was “active”.
For `COc1ccc(NC(=O)Nc2ccc3c(c2)C(=O)N([C@H](C)CO)C[C@@H](C)[C@@H](CN(C)Cc2ccncc2)OCCCC[C@H](C)O3)cc1` the value was “inactive”; for `C[C@@H]1CCCCO[C@@H](CN(C)Cc2ccc3c(c2)OCO3)[C@@H](C)CN([C@H](C)CO)C(=O)c2cc(NC(=O)NC3CCCCC3)ccc2O1`, “inactive”; for `CN1C(=O)c2cc(NS(=O)(=O)c3cccc(F)c3)ccc2OC[C@H]2O[C@H](CC(=O)NCCN3CCCCC3)CC[C@H]21`, “inactive”.
`COc1cccc(NC(=O)N(C)C[C@@H]2Oc3cc(Br)ccc3S(=O)(=O)N([C@@H](C)CO)C[C@H]2C)c1`: the cytotoxicity call was “inactive”.
Consider `C[C@@H]1CCCCO[C@H](CN(C)CC2CC2)[C@H](C)CN([C@@H](C)CO)C(=O)c2cc(NC(=O)Nc3ccc(C(F)(F)F)cc3)ccc2O1`, for which the cytotoxicity call was “active”.
As for `NNc1ccc2nncn2n1`, the entry is “inactive”.
With `CCC(=O)N[C@@H]1CC[C@@H](CC(=O)OC)O[C@@H]1CO`, the cytotoxicity call is “inactive”.
As for `CC(C)(C)S(=O)N1Cc2cc(C(=O)NCc3ccc(Oc4ccccc4)cc3)nc(-c3cccc(C#CCC4CCCC4)c3)c2[C@@H]1CCO` (stereo partly specified), the entry is “inactive”; as for `CC(C)NC(=O)Nc1ccc2c(c1)C(=O)N([C@@H](C)CO)C[C@@H](C)[C@H](CN(C)C(=O)Nc1ccc(F)cc1)OCCCC[C@@H](C)O2`, “inactive”.
With `C[C@H](CO)N1C[C@H](C)[C@@H](CN(C)CC2CCCCC2)Oc2ccc(NC(=O)Nc3cccc4ccccc34)cc2C1=O`, the cytotoxicity call was “inactive”.
As for `O=C(N[C@@H]1CC[C@@H](CCn2cc(C3(O)CCCC3)nn2)O[C@H]1CO)C1CCOCC1`, the entry is “inactive”; as for `C[C@@H]1CN([C@@H](C)CO)C(=O)c2cc(NC(=O)c3ccccc3)ccc2O[C@@H](C)CCCCO[C@H]1CN(C)C(=O)Nc1ccc2c(c1)OCO2`, “inactive”.
On to `COc1ccc(NC(=O)N(C)C[C@H]2Oc3c(NC(=O)Nc4cccc5ccccc45)cccc3C(=O)N([C@H](C)CO)C[C@@H]2C)cc1`, for which the cytotoxicity call is “inactive”.
Turning to `CCCNC(=O)N1C[C@]2(CN(C2)S(=O)(=O)c2ccccc2)c2c(n(c3cc(ccc23)OC)C)[C@@H]1CO`, the cytotoxicity call is “inactive”.
Regarding `C[C@@H]1CCCCO[C@@H](CN(C)C(=O)Nc2ccc(F)cc2)[C@@H](C)CN([C@@H](C)CO)C(=O)c2cc(NC(=O)C3CCCCC3)ccc2O1`, the cytotoxicity call was “inactive”.
For `CN1CCN(c2ccc(OC(F)(F)F)c(Nc3ncc4c(n3)-c3c(c(C(N)=O)nn3CCO)CC4)c2)CC1` the value was “active”; for `FC(F)(F)c1ccccc1-c1ncc(-c2ccccc2)o1`, “inactive”.
For `COc1ccc(-c2cc(=O)c3c(O)cc(O[C@@H]4O[C@H](CO)[C@@H](O)[C@H](O)[C@H]4O[C@@H]4O[C@H](COC(C)=O)[C@@H](O)[C@@H](O)[C@H]4O)c(O)c3o2)cc1` the value was “inactive”; for `CNCCCC1c2ccccc2C=Cc2ccccc21.Cl`, “active”.
For `COCC(=O)N1C[C@@H](C)[C@H](OC)CN(C)C(=O)c2ccc(NC(=O)c3ccc(OC)cc3)cc2OC[C@@H]1C` the value was “inactive”; for `Cc1ccc(OC[C@@H](O)CN)c(C)c1`, “inactive”; for `CC1(C)SC2C(NC(=O)C(C(=O)[O-])c3ccccc3)C(=O)N2C1C(=O)[O-].[Na+].[Na+]` (stereo unspecified), “inactive”.
For `COc1ccc(C=CC(=O)c2cc(O)ccc2O)cc1`, the cytotoxicity call is “active”.
For `COc1ccc(S(=O)(=O)N[C@@H]2CC[C@@H](CC(=O)N3CCN(c4ccccc4)CC3)O[C@@H]2CO)cc1`, the cytotoxicity call was “inactive”.
For `C[C@@H]1CCCCO[C@@H](CN(C)CC2CCCCC2)[C@@H](C)CN([C@H](C)CO)C(=O)c2cc(NC(=O)C3CCCCC3)ccc2O1` the value was “inactive”; for `C[C@@H]1CN([C@H](C)CO)C(=O)c2cc(NC(=O)Nc3ccc(F)cc3)ccc2O[C@H]1CN(C)Cc1ccc(-c2ccccc2)cc1`, “inactive”; for `COc1ccc(S(=O)(=O)N[C@H]2CC[C@H](CC(=O)N3CCN(c4ccccc4)CC3)O[C@@H]2CO)cc1`, “inactive”.
As for `C[C@@H]1CN([C@@H](C)CO)C(=O)c2cc(NS(=O)(=O)c3cn(C)cn3)ccc2O[C@@H](C)CCCCO[C@H]1CN(C)C(=O)CCCN(C)C`, the entry is “inactive”; as for `C[C@@H]1CCCCO[C@H](CN(C)S(=O)(=O)c2cccs2)[C@H](C)CN([C@H](C)CO)C(=O)c2cc(NC(=O)c3ccccc3)ccc2O1`, “inactive”; as for `C[C@@H]1CN([C@H](C)CO)C(=O)c2cc(NC(=O)c3ccccc3)ccc2O[C@@H](C)CCCCO[C@@H]1CN(C)C(=O)Cc1ccccc1`, “inactive”.
For `Cc1noc(C)c1S(=O)(=O)Nc1ccc2c(c1)CC(=O)N([C@H](C)CO)C[C@H](C)[C@@H](CN(C)Cc1ccccc1)O2` the value was “inactive”; for `C[C@H]1CN([C@@H](C)CO)S(=O)(=O)c2ccc(-c3ccc(C(=O)N(C)C)cc3)cc2O[C@@H]1CN(C)C(=O)Cc1ccccn1`, “inactive”.
With `Cc1noc(C)c1NC(=O)N(C)C[C@H]1OCCCC[C@@H](C)Oc2ccc(NC(=O)Nc3cccc4ccccc34)cc2C(=O)N([C@@H](C)CO)C[C@H]1C`, the cytotoxicity call is “inactive”.
As for `C[C@@H]1CN([C@H](C)CO)C(=O)c2cc(NC(=O)c3ccccc3)ccc2O[C@@H](C)CCCCO[C@H]1CN(C)C(=O)Nc1cccc2ccccc12`, the entry is “active”.
For `C[C@H](CO)N1C[C@H](C)[C@@H](CN(C)C(=O)Nc2ccccc2C(F)(F)F)OCc2ccccc2-c2ccccc2C1=O` the value was “inactive”.
As for `COc1cccc(NC(=O)N[C@H]2CC[C@@H](CC(=O)N3CCOCC3)O[C@H]2CO)c1`, the cytotoxicity call is “inactive”.

Source of the values: the antibiotic and cytotoxicity screens of Wong et al. (2023).
